Here are results for 29 molecules from PubChem BioAssay AID430 (Sanford-Burnham Center for Chemical Genomics, 2006).

Structures are written as SMILES. Out of some 63,000 compounds screened, about 1,100 (1.7%) were called active. The sample as a whole holds a higher share of actives than the screen did. Potency and affinity values are given separately. Values without a mark were called inactive. No stated cut-off is given here; in the data, active means cytotoxicity above about 50%; inactive means the rest.

This assay can be described thus: HPDE-C7 pancreatic duct cell viability loss – fluorescence, HTS (AID 430).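 Further: cells exposed to compound for 48 hours before viability readout; 0% = vehicle and 100% = reference cytotoxic drug.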 The note with it: HPDE-C7 pancreatic duct cells viability, at 10 µM, stronger effect = higher value.
Regarding `COc1ccc(C2C3=C(Nc4ncnn42)c2ccccc2CCC3)cc1` (centres undefined), the cytotoxicity is -20.3%.

In the case of `N#C/C(C(=O)c1ccccc1)=C1/CCCN1`, the cytotoxicity was 10.8%. In the case of `COc1ccc(-c2oc3ncn(CCN4CCOCC4)c(=N)c3c2-c2ccc(OC)cc2)cc1` it was 16%. To `CCCc1[nH]n(-c2nc3ccccc3s2)c(=O)c1C=NCCN1CCOCC1` belongs 8.6%. Turning to `O=c1[nH]c(CSc2nc3ccccc3o2)nc2c1cnn2-c1ccccc1`, the cytotoxicity was 0.3%. In the case of `CC(C)(C)N1C(=O)Cc2c1nc(N)c1c(N)nc(N3CCCCC3CO)c(C#N)c21` (centres undefined) it was 54.6% (active); in that of `COc1ccc(CCNC(=O)Cn2c(-c3nonc3N)nc3ccccc32)cc1OC`, 6.6%; in that of `Cc1ccc(O)c(CC(C)C)n1`, -4.7%. To `Fc1ccc(Br)cc1C1C=C(c2cccnc2)Nc2ncnn21` (centres undefined) belongs 16.3%; to `COC(=O)C1(C)Nc2ccccc2C(=O)N1c1ccccc1C` (centres undefined), 2.8%. In the case of `Cc1ccc(SC/C(O)=C(\C#N)c2nc3ccccc3n2C)cc1` it was 16.2%; in that of `O=C(Nc1ccccc1)N(CCN1CCOCC1)Cc1ccccc1F`, -7.5%. For `CC(=O)Nc1ccc(S(=O)(=O)NCc2cn3c(C)csc3n2)cc1`, the cytotoxicity is 10.5%. To `Cc1ccc(-c2nnc(SCc3ccccc3F)o2)cc1` belongs 1.8%; to `Cc1ccccc1OCC(O)Cn1c(SC(C)C)nc2c1c(=O)[nH]c(=O)n2C` (centres undefined), 0.7%. To `COc1cc(C2C3=C(Nc4ncnn42)c2ccccc2CC3)cc(OC)c1OC` (centres undefined) belongs 73.5% (active). In the case of `Cc1cc(C)c2c(c1)cc(C)c1nnc(SCC(=O)Nc3cc(C)on3)n12` it was 20.4%. Consider `Cc1ccc(SCc2[nH]nc3c2C(c2ccc(C)o2)C(C#N)=C(N)O3)cc1` (centres undefined), for which the cytotoxicity was 44.5%. `CCOC(=O)C1=C(C)NC(SCC(=O)Nc2cc(C)on2)=C(C#N)C1c1cccs1` (centres undefined): the cytotoxicity is 10.6%. In the case of `O=S(=O)(Nc1ccc2c(c1)OCCO2)c1cccc2cccnc12` it was -0.7%. For `O=C(Nc1ccc(N2CCOCC2)c(Cl)c1)c1ncn[nH]1`, the cytotoxicity was -2.8%.

As for `CC(=O)c1cc2c(cc1NC(=O)c1cnc(C)cn1)OCO2`, the cytotoxicity is 13.3%. For `COC(=O)Cc1cc(=O)[nH]c(/N=C(/NC(=O)c2ccccc2)Nc2ccccc2C)n1`, the cytotoxicity is 2.1%. In the case of `COc1ccc(CNC(=O)C2CCCN(S(=O)(=O)c3cnc[nH]3)C2)cc1` (centres undefined) it was -4.6%; in that of `CCOC(=O)c1c(C)oc2c1c(C(c1cccnc1)N1CCN(C)CC1)c(O)c1ccccc12` (centres undefined), 112% (active); in that of `N#C/C(C(=O)NCc1ccccc1)=C1\SC(CCO)C(=O)N1c1ccccc1` (centres undefined), 10.7%. In the case of `CC(=O)OCCNc1cc(N2CCN(C)CC2)c2noc3c2c1C(=O)c1ccccc1-3` it was 7.3%; in that of `Cc1c(-c2nc(N)nc(Nc3ccccc3)n2)oc2ccccc12`, 52.8% (active); in that of `O=C(Nc1ccc(N2CCN(C(=O)c3ccco3)CC2)c(Cl)c1)c1cccs1`, 16.9%.
